Results on 21 compounds are retold here after PubChem BioAssay (EPA / NIEHS).

Molecules are shown by their SMILES. Inconclusive results are not listed. Active and inactive are the calls of the source. The calls were made as follows: active = hit-call score of the fitted dose curve at least 0.9, where 1 is the maximum; inconclusive = response in the unintended direction; inactive = score below 0.9.

human Casein Kinase 1-delta (CK1D), CSNK1D (gene 1453), sequence (P48730 whole entry, looked up): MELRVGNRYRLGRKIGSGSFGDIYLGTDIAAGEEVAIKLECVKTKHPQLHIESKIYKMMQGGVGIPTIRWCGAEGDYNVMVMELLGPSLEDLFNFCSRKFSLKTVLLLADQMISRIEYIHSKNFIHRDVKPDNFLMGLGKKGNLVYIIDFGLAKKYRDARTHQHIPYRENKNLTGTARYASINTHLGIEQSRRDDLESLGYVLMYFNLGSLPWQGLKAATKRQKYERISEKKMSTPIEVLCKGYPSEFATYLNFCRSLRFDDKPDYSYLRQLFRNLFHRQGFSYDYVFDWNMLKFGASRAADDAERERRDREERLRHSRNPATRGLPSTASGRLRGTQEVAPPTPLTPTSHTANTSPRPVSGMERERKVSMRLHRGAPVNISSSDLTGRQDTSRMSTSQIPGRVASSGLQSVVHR
human Dual Specificity Protein Phosphatase 3 (DUSP3), DUSP3 (gene 1845), sequence (P51452 whole entry, looked up): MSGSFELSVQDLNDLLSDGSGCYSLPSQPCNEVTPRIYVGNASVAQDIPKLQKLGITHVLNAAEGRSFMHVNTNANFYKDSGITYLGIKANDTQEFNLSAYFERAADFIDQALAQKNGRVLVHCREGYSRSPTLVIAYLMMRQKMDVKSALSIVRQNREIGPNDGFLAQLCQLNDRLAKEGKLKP
human Caspase 4 (CASP4), CASP4 (gene 837), sequence (P49662 whole entry, looked up): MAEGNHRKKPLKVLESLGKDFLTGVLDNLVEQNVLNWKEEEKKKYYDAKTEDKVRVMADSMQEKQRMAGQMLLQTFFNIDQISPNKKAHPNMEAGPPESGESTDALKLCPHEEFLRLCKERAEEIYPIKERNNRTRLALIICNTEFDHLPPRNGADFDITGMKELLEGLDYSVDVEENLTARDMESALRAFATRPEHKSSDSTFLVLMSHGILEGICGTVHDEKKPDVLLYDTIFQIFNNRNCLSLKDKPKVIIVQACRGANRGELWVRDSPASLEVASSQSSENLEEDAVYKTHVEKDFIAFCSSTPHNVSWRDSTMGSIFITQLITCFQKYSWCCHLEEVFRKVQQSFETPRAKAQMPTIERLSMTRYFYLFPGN
human AKT serine/threonine Kinase 1 (AKT1), AKT1 (gene 207), sequence (P31749 whole entry, looked up): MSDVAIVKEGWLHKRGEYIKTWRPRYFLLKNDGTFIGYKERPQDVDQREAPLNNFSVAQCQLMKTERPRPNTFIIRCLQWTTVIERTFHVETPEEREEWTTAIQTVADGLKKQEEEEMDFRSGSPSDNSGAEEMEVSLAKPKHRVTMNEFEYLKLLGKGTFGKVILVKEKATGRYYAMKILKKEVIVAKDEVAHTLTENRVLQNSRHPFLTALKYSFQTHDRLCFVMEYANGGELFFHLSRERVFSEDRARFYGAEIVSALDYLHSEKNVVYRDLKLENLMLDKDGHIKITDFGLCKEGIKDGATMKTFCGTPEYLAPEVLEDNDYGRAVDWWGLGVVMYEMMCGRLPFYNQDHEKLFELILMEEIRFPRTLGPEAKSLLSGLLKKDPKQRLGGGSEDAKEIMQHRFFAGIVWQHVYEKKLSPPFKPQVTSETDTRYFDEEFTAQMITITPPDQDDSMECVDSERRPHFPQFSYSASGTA
human Colony Stimulating Factor 1 Receptor (CSF1R), CSF1R (gene 1436), sequence (P07333 whole entry, looked up): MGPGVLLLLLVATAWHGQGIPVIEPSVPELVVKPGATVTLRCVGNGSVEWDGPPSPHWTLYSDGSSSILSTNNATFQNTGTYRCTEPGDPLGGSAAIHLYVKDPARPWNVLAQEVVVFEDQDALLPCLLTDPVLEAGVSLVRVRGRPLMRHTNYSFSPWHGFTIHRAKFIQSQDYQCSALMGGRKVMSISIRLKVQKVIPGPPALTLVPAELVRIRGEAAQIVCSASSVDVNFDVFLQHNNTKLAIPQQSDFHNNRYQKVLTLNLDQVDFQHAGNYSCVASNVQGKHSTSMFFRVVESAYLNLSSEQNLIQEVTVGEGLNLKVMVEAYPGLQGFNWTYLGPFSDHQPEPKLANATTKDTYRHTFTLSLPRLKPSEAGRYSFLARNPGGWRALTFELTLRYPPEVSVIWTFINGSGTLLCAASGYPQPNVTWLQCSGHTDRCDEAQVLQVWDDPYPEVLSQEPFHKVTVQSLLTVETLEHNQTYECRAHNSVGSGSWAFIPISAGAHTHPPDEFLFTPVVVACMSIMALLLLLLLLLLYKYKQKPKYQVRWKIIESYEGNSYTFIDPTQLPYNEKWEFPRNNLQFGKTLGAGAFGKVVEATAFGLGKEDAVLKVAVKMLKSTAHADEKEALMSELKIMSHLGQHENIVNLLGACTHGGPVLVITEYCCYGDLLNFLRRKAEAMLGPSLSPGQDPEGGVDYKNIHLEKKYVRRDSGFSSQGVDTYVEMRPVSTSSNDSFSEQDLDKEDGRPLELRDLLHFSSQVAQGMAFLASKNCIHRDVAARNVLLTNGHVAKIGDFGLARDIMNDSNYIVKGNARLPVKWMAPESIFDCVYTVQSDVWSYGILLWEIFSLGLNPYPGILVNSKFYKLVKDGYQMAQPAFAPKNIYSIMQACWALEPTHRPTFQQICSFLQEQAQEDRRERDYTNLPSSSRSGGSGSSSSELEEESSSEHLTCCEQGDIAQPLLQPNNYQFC
human Esterase Plasma (ES), BCHE (gene 590), sequence (P06276 whole entry, looked up): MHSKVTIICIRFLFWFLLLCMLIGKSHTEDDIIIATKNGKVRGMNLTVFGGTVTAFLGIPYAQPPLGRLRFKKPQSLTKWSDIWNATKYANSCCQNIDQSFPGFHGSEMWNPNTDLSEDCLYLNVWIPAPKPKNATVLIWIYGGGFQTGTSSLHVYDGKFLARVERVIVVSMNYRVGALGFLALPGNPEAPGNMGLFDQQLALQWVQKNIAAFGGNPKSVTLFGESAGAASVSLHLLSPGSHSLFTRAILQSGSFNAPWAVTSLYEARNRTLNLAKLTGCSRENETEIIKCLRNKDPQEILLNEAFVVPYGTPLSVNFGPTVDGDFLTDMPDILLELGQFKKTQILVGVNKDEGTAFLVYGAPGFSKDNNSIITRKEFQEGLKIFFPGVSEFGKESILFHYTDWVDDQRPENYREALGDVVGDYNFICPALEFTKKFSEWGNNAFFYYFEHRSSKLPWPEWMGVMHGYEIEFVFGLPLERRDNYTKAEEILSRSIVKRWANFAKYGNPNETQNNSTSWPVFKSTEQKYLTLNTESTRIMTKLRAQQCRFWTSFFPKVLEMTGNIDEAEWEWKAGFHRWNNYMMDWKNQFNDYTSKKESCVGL
human Elastase, ELANE (gene 1991), sequence (P08246 whole entry, looked up): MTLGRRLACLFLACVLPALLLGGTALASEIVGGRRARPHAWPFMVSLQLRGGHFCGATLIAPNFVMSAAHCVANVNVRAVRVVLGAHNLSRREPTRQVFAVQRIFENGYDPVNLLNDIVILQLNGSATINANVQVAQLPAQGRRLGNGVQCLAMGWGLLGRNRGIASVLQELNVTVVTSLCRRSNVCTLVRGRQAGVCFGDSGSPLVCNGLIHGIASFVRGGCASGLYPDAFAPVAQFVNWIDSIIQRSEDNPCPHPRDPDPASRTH

The target of the first assay is human AKT serine/threonine Kinase 1 (AKT1), AKT1 (gene 207) (UniProt P31749). Nature of the assay: NVS_ENZ_hAKT1: NovaScreen (NVS) Enzymatic Assay for human AKT serine/threonine Kinase 1 (AKT1) (AID 2283138). Summed up:
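Cell-free recombinant enzyme with substrate; activity read by fluorescence intensity after electrophoretic mobility shift separating substrate from product, 1 h after dosing. Single-concentration duplicates at 25 uM, then singleton concentration-response up to 50 uM; loss of signal versus DMSO.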
In the case of `O=C(O)c1cc(N=Nc2ccc(S(=O)(=O)Nc3ccccn3)cc2)ccc1O`, the outcome was inactive.

Consider `NC(=O)NO`, for which the AC50 (in general, the concentration giving half of the maximal activity seen) is 16.5 µM (active).

For the compound `CC(C)c1cccc(C(C)C)c1N1C(=O)c2ccc(O)cc2C1=O`, the compound was classed as inactive.

Consider `Cc1ccc(N)cc1O`, for which the compound was called inactive.

In a further assay the target is human Beta-secretase (BACE), BACE1 (gene 23621) (UniProt P56817). Description: NVS_ENZ_hBACE: NovaScreen (NVS) Enzymatic Assay for human Beta-secretase (BACE) (AID 2283140).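 Also: hits are inhibitors that reduce fluorescent substrate signal versus DMSO.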 Summed up: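 Cell-free fluorescence-intensity assay of recombinant BACE1 expressed in SF9 cells, read 1 hour after dosing. Loss of signal indicates reduced protease activity, fitted relative to DMSO negative control. Primary screen at 25 uM in duplicate; actives followed in concentration series.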
human Beta-secretase (BACE), BACE1 (gene 23621), sequence (P56817 whole entry, looked up): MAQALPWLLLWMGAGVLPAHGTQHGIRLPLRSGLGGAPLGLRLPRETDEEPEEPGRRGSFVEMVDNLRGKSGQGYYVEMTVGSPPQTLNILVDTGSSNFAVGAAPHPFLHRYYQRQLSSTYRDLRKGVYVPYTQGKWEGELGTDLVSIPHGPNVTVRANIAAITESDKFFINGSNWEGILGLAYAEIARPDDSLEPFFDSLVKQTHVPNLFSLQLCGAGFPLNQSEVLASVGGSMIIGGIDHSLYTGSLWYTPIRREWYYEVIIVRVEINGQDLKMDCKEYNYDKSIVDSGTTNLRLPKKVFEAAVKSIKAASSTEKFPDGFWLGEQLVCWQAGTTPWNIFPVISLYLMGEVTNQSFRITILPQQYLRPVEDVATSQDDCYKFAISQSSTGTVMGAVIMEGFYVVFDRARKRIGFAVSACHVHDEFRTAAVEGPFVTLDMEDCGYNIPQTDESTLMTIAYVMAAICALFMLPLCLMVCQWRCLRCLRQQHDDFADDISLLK
As to `CCOc1cccc(-n2cc(C(=O)N3CCN(c4cc(C(=O)O)c5ccccc5c4)CC3)nc2-c2ccc(C)cc2)c1`, the AC50 is 10.5 µM (active).

In the case of `Nc1nc2ncc(CNc3ccc(C(=O)N[C@@H](CCC(=O)O)C(=O)O)cc3)nc2c(=O)[nH]1`, the compound was classed as inactive.

Regarding `O=P(OC(CCl)CCl)(OC(CCl)CCl)OC(CCl)CCl`, the AC50 was 8.73 µM (active).

With `CCCCCCc1ccc(O)cc1O`, the result was inactive.

`O=C(OC[C@H]1O[C@@H](OC(=O)c2cc(O)c(O)c(OC(=O)c3cc(O)c(O)c(O)c3)c2)[C@H](OC(=O)c2cc(O)c(O)c(OC(=O)c3cc(O)c(O)c(O)c3)c2)[C@@H](OC(=O)c2cc(O)c(O)c(OC(=O)c3cc(O)c(O)c(O)c3)c2)[C@@H]1OC(=O)c1cc(O)c(O)c(OC(=O)c2cc(O)c(O)c(O)c2)c1)c1cc(O)c(O)c(OC(=O)c2cc(O)c(O)c(O)c2)c1`: the AC50 is 3.11 µM (active).

The next assay has as its target human Caspase 4 (CASP4), CASP4 (gene 837) (UniProt P49662). Nature of the assay: NVS_ENZ_hCASP4: NovaScreen (NVS) Enzymatic Assay for human Caspase 4 (CASP4) (AID 2283143). In short, it runs like this: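 The cell-free assay used E. coli-expressed enzyme with a fluorogenic substrate, read 2 h after dosing. Signal loss was scored versus DMSO. Screening was in duplicate at 25 uM, then singleton concentration-response up to 50 uM.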
Regarding `CCc1cc(SCc2sc(-c3ccc(C(F)(F)F)cc3)nc2CN2CCN(c3ccc(OC)cc3)CC2)ccc1OCC(=O)O`, the result was inactive.

For `CNS(=O)(=O)c1cc(C(=O)N2CCC(CCN3C4CCC3CC(n3c(C)nc5ccccc53)C4)(c3cccc(F)c3)CC2)c(Cl)cc1F` (centres undefined), the compound was called inactive.

In the case of `CCOc1cccc(-n2cc(C(=O)N3CCN(c4cc(C(=O)O)c5ccccc5c4)CC3)nc2-c2ccc(C)cc2)c1`, the outcome was inactive.

As to `Nc1ccc(Nc2ccccc2)cc1`, the call was inactive.

A further assay deals with human Casein Kinase 1-delta (CK1D), CSNK1D (gene 1453) (UniProt P48730). Description: NVS_ENZ_hCK1D: NovaScreen (NVS) Enzymatic Assay for human Casein Kinase 1-delta (CK1D) (AID 2283148). In short, it runs like this:
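Recombinant human CK1-delta, cell-free; fluorescent substrate with electrophoretic mobility-shift separation of product, read 1 h after dosing. Single 25 uM duplicate screen, then concentration-response up to 50 uM; loss of signal vs DMSO.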
Consider `Cc1[nH]cnc1C[C@H]1CCc2c(C)c3ccccc3n2C1=O`, for which the AC50 is 13.9 µM (active).

Regarding `CCOC(=O)COc1ccc2c(c1)CC(NCC(O)c1cccc(Cl)c1)CC2` (centres undefined), the result was inactive.

With `Nc1nc2ncc(CNc3ccc(C(=O)N[C@@H](CCC(=O)O)C(=O)O)cc3)nc2c(=O)[nH]1`, the AC50 was 11.4 µM (active).

Turning to `O=C(O)c1cccc(N(Cc2cccnc2)c2ccc(OC(F)F)c(OC(F)F)c2)c1`, the AC50 is 10.9 µM (active).

In the case of `COc1ccc(/C=C/S(=O)(=O)NC(=O)c2ccc(C)cc2Cl)cc1`, the AC50 is 30.5 µM (active).

In the case of `Cc1ccc(N)cc1O`, the result was inactive.

For `Cn1c(=O)cc(Oc2ccc(F)cc2F)c2cnc(NCC(C)(C)O)nc21`, the concentration at half-maximal activity (AC50) is 0.0119 µM (active).

The next assay deals with human Colony Stimulating Factor 1 Receptor (CSF1R), CSF1R (gene 1436) (UniProt P07333). Nature of the assay: NVS_ENZ_hCSF1R: NovaScreen (NVS) Enzymatic Assay for human Colony Stimulating Factor 1 Receptor (CSF1R) (AID 2283150). In short, it runs like this:
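Cell-free recombinant human CSF1R kinase with fluorescent substrate, product separated by electrophoretic mobility shift; read 1 h after dosing. Primary screen at 25 uM in duplicate, actives then in concentration-response up to 50 uM, relative to DMSO.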
As to `O=C(O)c1cc(N=Nc2ccc(S(=O)(=O)Nc3ccccn3)cc2)ccc1O`, the call was inactive.

Turning to `CNS(=O)(=O)c1cc(C(=O)N2CCC(CCN3C4CCC3CC(n3c(C)nc5ccccc53)C4)(c3cccc(F)c3)CC2)c(Cl)cc1F` (centres undefined), the AC50 was 39.1 µM (active).

On to `Cc1ccc(N)cc1O`, for which the call was inactive.

Turning to `CCN(C(=O)c1cc(C)cc(OC[C@H](C)Nc2ccncc2)c1)C(C)C`, the result was inactive.

For the compound `COc1ccc(-n2nc(C(F)F)cc2-c2ccc(S(C)=O)cc2)cc1` (centres undefined), the compound was called inactive.

For the next assay, the target named is human Dual Specificity Protein Phosphatase 3 (DUSP3), DUSP3 (gene 1845) (UniProt P51452). Description: NVS_ENZ_hDUSP3: NovaScreen (NVS) Enzymatic Assay for human Dual Specificity Protein Phosphatase 3 (DUSP3) (AID 2283152).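 Also: phosphatase activity of recombinant human DUSP3 on a fluorogenic substrate without cells.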 In short, it runs like this:
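Cell-free assay with recombinant human DUSP3 and fluorogenic substrate, read by fluorescence intensity. Primary screen ran duplicate at 25 uM; actives followed up in concentration series; loss of signal versus DMSO scored.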
On to `O=C(O)c1cc(N=Nc2ccc(S(=O)(=O)Nc3ccccn3)cc2)ccc1O`, for which the AC50 was 14 µM (active).

With `Nc1ccc(Nc2ccccc2)cc1`, the concentration at half-maximal activity (AC50) was 7.11 µM (active).

As for `O=C(OC[C@H]1O[C@@H](OC(=O)c2cc(O)c(O)c(OC(=O)c3cc(O)c(O)c(O)c3)c2)[C@H](OC(=O)c2cc(O)c(O)c(OC(=O)c3cc(O)c(O)c(O)c3)c2)[C@@H](OC(=O)c2cc(O)c(O)c(OC(=O)c3cc(O)c(O)c(O)c3)c2)[C@@H]1OC(=O)c1cc(O)c(O)c(OC(=O)c2cc(O)c(O)c(O)c2)c1)c1cc(O)c(O)c(OC(=O)c2cc(O)c(O)c(O)c2)c1`, the AC50 was 3.95 µM (active).

The next assay concerns the target human Elastase, ELANE (gene 1991) (UniProt P08246). Nature of the assay: NVS_ENZ_hElastase: NovaScreen (NVS) Enzymatic Assay for human Elastase (AID 2283153). Summed up: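 Cell-free elastase from human neutrophils, 1.5 h after dosing, activity read by absorbance. Primary screen in duplicate at 25 uM; hits (e.g., 30% inhibition) rerun in singleton concentration-response up to 50 uM, fitted versus DMSO.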
With `CCc1cc(SCc2sc(-c3ccc(C(F)(F)F)cc3)nc2CN2CCN(c3ccc(OC)cc3)CC2)ccc1OCC(=O)O`, the AC50 was 2.7 µM (active).

`CNS(=O)(=O)c1cc(C(=O)N2CCC(CCN3C4CCC3CC(n3c(C)nc5ccccc53)C4)(c3cccc(F)c3)CC2)c(Cl)cc1F` (centres undefined): the AC50 is 8.03 µM (active).

Regarding `CCOc1cccc(-n2cc(C(=O)N3CCN(c4cc(C(=O)O)c5ccccc5c4)CC3)nc2-c2ccc(C)cc2)c1`, the AC50 was 6.63 µM (active).

As for `Oc1ccc2c(c1)-c1ccccc1C2`, the AC50 was 23 µM (active).

In the case of `O=C(OC[C@H]1O[C@@H](OC(=O)c2cc(O)c(O)c(OC(=O)c3cc(O)c(O)c(O)c3)c2)[C@H](OC(=O)c2cc(O)c(O)c(OC(=O)c3cc(O)c(O)c(O)c3)c2)[C@@H](OC(=O)c2cc(O)c(O)c(OC(=O)c3cc(O)c(O)c(O)c3)c2)[C@@H]1OC(=O)c1cc(O)c(O)c(OC(=O)c2cc(O)c(O)c(O)c2)c1)c1cc(O)c(O)c(OC(=O)c2cc(O)c(O)c(O)c2)c1`, the AC50 is 0.0537 µM (active).

For a further assay, the target named is human Esterase Plasma (ES), BCHE (gene 590) (UniProt P06276). Description: NVS_ENZ_hES: NovaScreen (NVS) Enzymatic Assay for human Esterase Plasma (ES) (AID 2283157). In short, it runs like this:
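Chemicals were added to plasma-extracted human enzyme in a cell-free format, and activity was read colorimetrically after 0.25 hour. Activity loss was referenced to DMSO; concentration-response top dose was 50 uM.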
Consider `Cc1[nH]cnc1C[C@H]1CCc2c(C)c3ccccc3n2C1=O`, for which the AC50 is 14.4 µM (active).

On to `CCOC(=O)COc1ccc2c(c1)CC(NCC(O)c1cccc(Cl)c1)CC2` (centres undefined), for which the AC50 was 10.9 µM (active).

With `Nc1ccc(Nc2ccccc2)cc1`, the AC50 was 29.8 µM (active).

`O=C(O)CC(O)C(=O)O` (centres undefined): the result was inactive.

Turning to `CCN(C(=O)c1cc(C)cc(OC[C@H](C)Nc2ccncc2)c1)C(C)C`, the AC50 was 11.8 µM (active).

Consider `Oc1ccc2c(c1)-c1ccccc1C2`, for which the outcome was inactive.
